This is part of a sample that, as a whole, favours compounds with a hit. Of some 79,000 tested, about 15% had one in any assay. Active and inactive are the calls of the source. Cut-off read from the data, not from the text of the source: active = growth inhibition above about 70%; inactive = the rest.

The test is described as follows: NCI Yeast Anticancer Drug Screen. Data for the bub3 strain (AID 167). Conditions: S. cerevisiae bub3 mutant strain, at 33.0 µM, stronger effect = higher value. A digest of the protocol:
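Part of a panel of yeast mutants defective in DNA damage repair or cell cycle regulation. Each strain is grown with compound, and inhibition is calculated relative to solvent-treated cultures.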
For the compound `C/C(=N\NC(=S)SCc1ccccc1)c1ccccn1`, the growth inhibition was 95% (active).
In the case of `CC[C@@]1(O)C(=O)OCc2c1cc1n(c2=O)Cc2cc3c(N)cccc3nc2-1` it was -7% (inactive); in that of `CN(C)c1ccc(Sc2ccc3nc(N)nc(N)c3c2)cc1`, -17% (inactive).
For `CC(=O)OCCOCNC(=S)N/N=C(\C)c1cnccn1`, the growth inhibition was 51% (inactive).
Next, `COc1ccc(C2c3cc4c(cc3OC(C)(O)C2C)OCO4)c(OC)c1` (stereo unspecified): 6% (inactive); `COc1cc(C2SCC(=O)N2c2ccc(-c3ccc(-n4c(-c5ccccc5)nc5ccccc5c4=O)cc3)cc2)cc(OC)c1OC` (stereo unspecified): 27% (inactive); `COc1ccc(Br)c(C(=O)Sc2nnnn2-c2cccc(Cl)c2)c1`: 8% (inactive).
Next, `O=C(NNc1ccnc2cc(Cl)ccc12)/C(=C\c1ccccc1Cl)NC(=O)c1ccccc1`: 76% (active).
Consider `CSC(=S)Nc1cccc(C)n1`, for which the growth inhibition is 15% (inactive).
Next, `O=C(/C=C\c1ccc(Cl)cc1Cl)c1cccs1`: 47% (inactive); `COc1ccc(-c2cn(-c3ccc(I)cc3)c3ncnc(N)c23)cc1`: 0% (inactive); `CN(C)c1ccc(C(C#N)=C(C#N)C#N)cc1`: -7% (inactive).
In the case of `COc1cc(/C=C2\CCc3ccccc3C2=O)cc(OC)c1OC` it was 76% (active); in that of `CC(C)/C(Cl)=N\OC(=O)Nc1cccc(Cl)c1`, 12% (inactive); in that of `NNC(=O)CCc1ccc2ccc3ccccc3c2c1`, 19% (inactive).
In the case of `COc1ccc(/C(C)=N/OC(=O)c2c(-c3ccccc3Cl)noc2C)cc1CN1CCOCC1` it was 5% (inactive); in that of `C=CC(C)(O)CCC1C(=C)C(O)CC2C(C)(C)CCCC12C` (stereo unspecified), 31% (inactive).
Take `S=C(Nc1ccc(Cl)c(Cl)c1)SCc1ccc2c(c1)OCO2`: the growth inhibition was 99% (active).
Next, `S=C(Nc1ccc(Cl)cc1)SC1CCCCC1`: 93% (active).
Take `Nc1nc(-c2cccnc2)cc(-c2cc(-c3cccnc3)nc(N)n2)n1`: the growth inhibition is -2% (inactive).
In the case of `COC1=CC(=O)C2C(C1=O)C(c1ccc(Cl)cc1)[C@@H]2C` (stereo partly specified) it was 99% (active).
Next, `c1ccc(-c2nc3cccnc3s2)cc1`: 10% (inactive); `O=[N+]([O-])c1cc(CCl)ccc1CCl`: 92% (active).
In the case of `COc1ccc(/C=C2\SC(=S)N(/C=C/c3nc4ccccc4[nH]c3=O)C2=O)cc1OC` it was 52% (inactive).
As for `CCCN(CCC)CC(O)c1cc(-c2ccc(Cl)cc2)nc2c(C)c(Cl)ccc12` (stereo unspecified), the growth inhibition was 97% (active).
Next, `O=C(Nc1ccccc1)OCCc1ccc(Cl)c(Cl)c1`: 75% (active); `CC(O)C(O)C(O)C(/C=N\Nc1ccccc1)=N/Nc1ccccc1` (stereo unspecified): 24% (inactive).
Take `C#CCCCc1ccccc1`: the growth inhibition was 2% (inactive).
Consider `CC(=O)Cc1ccc[cH-]1.[Fe+2].c1cc[cH-]c1`, for which the growth inhibition is 13% (inactive).
In the case of `Cc1cc(I)ccc1N` it was 90% (active).
Turning to `CC(C)(CN1CCCCC1)C(=O)CC(SCCS(=O)(=O)O)c1ccc(Br)cc1` (stereo unspecified), the growth inhibition is 29% (inactive).
Turning to `C[Si](C)(C)CNC(=O)OCc1ccccc1`, the growth inhibition was 83% (active).
For `CC(C(=O)N1C(=O)N(C(=O)[C@H](C)C(O)c2ccccc2)[C@H](c2ccccc2)[C@H]1c1ccccc1)[C@@H](O)c1ccccc1` (stereo partly specified), the growth inhibition was 23% (inactive).
As to `Oc1cccc2c(Cl)ccnc12`, the growth inhibition was 92% (active).
Consider `O=C1C=CC(=C(c2ccccc2)c2ccccc2)c2ccccc21`, for which the growth inhibition is 9% (inactive).
In the case of `S=C(S)NN1CCOCC1` it was 7% (inactive).

(Values after PubChem BioAssay (NCI).)
